Among all 96,000 compounds or so, about 20,000 (21%) were called active. A selection follows. Values without a mark were called inactive.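 How the source made its calls: active means CYP2C19 inhibition above a set limit at 5 µM in the primary screen (cut at about 50% in these data); inactive means the rest.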
Target: Cytochrome P450 2C19 (Homo sapiens) (UniProt P33261)
Assay: blockers of cytochrome P450 2C19 activity – biochemical, luminescence, ADME assay, primary screen (AID 778);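 further: plate controls were negative control wells for no effect and 2.5 mM tranylcypromine positive control for full effect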
Conditions: CYP2C19 Supersomes, luciferin-H EGE luminescence, 30 min; at 5 µM; hits give high values

Sequence of Cytochrome P450 2C19 (Homo sapiens) (P33261 whole entry, looked up): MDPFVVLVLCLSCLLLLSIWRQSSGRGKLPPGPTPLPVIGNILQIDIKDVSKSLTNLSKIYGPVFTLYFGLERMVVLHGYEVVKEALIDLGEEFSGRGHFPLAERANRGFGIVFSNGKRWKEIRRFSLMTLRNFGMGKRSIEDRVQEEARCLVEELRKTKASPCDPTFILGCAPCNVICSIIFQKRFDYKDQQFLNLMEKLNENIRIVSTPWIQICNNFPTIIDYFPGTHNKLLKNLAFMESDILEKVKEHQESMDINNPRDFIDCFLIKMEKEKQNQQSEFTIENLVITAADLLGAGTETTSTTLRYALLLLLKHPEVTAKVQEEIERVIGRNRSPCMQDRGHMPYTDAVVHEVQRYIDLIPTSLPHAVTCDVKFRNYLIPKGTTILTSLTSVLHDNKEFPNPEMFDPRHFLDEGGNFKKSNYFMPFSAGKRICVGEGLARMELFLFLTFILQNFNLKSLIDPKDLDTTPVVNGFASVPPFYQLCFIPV

SMILES	inhibition
O=C(c1cccs1)N1CCC(c2nc3ccccc3s2)CC1	35.6%
COc1ccc(CCNC(=O)CCCCn2c(=O)[nH]c3ccccc3c2=O)cc1OC	16.8%
Fc1ccccc1OCCSc1nc2ccccc2o1	46.8%
Cc1ncn(C23CC4CC(CC(O)(C4)C2)C3)n1	3.7%
N#Cc1c(N)nc2c3c(sc(=N)c2c1N)NC(=O)CC3c1ccccc1Cl (stereo unspecified)	-0.8%
CCC(=O)N(Cc1ccccc1)c1ccccn1	-5.8%
CCN(CC)C(=O)CSc1nnc(-c2cnccn2)n1-c1ccc(C)cc1	-1.8%
CCOc1ccc(/C(O)=C2/C(=O)C(=O)N(Cc3cccnc3)C2c2ccc(N(C)C)cc2)c(C)c1 (stereo unspecified)	3.8%
Clc1ccc(Cl)c(Oc2ccc(Oc3nc(Cl)ccc3Cl)cc2)n1	-4.8%
CCCCn1ccnc1C(=O)c1cccc(S(=O)(=O)N2c3ccccc3CC2C)c1 (stereo unspecified)	83.1% (active)
CC(C)CC(=O)Nc1cc(C(F)(F)F)ccc1N1CCOCC1	32.1%
CCCOc1ccc2c3c(c(=O)oc2c1OCCC)CCC3	49.9%
C/C(=N\NC(=O)c1nc(C)cc(C)n1)c1ccccc1	-4%
Cc1cc(C)nc(SCc2nnc(SCC(=O)OC3CCCCC3)o2)n1	32.2%
CCOC(=O)c1cccc(NC(=O)CCc2c(C)nc3ncnn3c2C)c1	2.3%
O=C(CN1C(=O)NC2(CCCCC2)C1=O)NCCC1=CCCCC1	8.2%
CCCn1c(SCC(=O)Nc2c(C)cccc2C)nnc1C(C)C	24.4%
COc1ccc(C(=O)Nc2ccc(S(=O)(=O)NC(C)C)cc2)cc1	42.9%
Cc1cc(N=CC2=C(O)CCCC2=O)no1	2.1%
Cc1ccc(N)cc1-n1c(C)ccc1C	23.2%
Cc1cc(NS(=O)(=O)c2ccccc2)no1	-16.4%
COC(=O)CN1C(C)=Nc2ccc(Br)cc2C1c1ccccc1 (stereo unspecified)	43.4%

SMILES	inhibition
C=CCN(c1ccc(C(N)=O)cc1)S(C)(=O)=O	-3.9%
N#Cc1c2c(c(N3CCN(CCO)CC3)n3c1nc1ccccc13)CCCC2	34.5%
Cc1ccc(Cn2c(C)nc3c(c2=O)c2nc4ccccc4nc2n3Cc2ccco2)cc1	28%
CCOc1ccc(NC(=O)Nc2cc(C)on2)cc1	22.7%
COC(=O)c1ccc(Oc2nc(Nc3ccc(F)cc3)nc(N3CCCC3)n2)cc1	32.3%
C/C(=C\c1ccco1)C1Nc2cccc3cccc(c23)N1	72.8% (active)
Cc1cccc(-c2noc(-c3ccc(F)cc3)n2)c1	32.6%
COc1ccc(C2CC(=O)Nc3cc(C)c(C)cc32)c(OC)c1OC (stereo unspecified)	94.5% (active)
Cc1cccn2c(=O)c3cc(C(=O)N4COCC4(C)C)n(C)c3nc12	0.5%
COc1ncnc2sc3c(c12)CCCC3	36.6%
CCCOc1ccc(C2c3c(oc4cc(C)c(C)cc4c3=O)C(=O)N2CCCN2CCOCC2)cc1 (stereo unspecified)	69.9% (active)
Cc1cccc(N(CC(O)CN(C)C)S(=O)(=O)c2ccccc2)c1 (stereo unspecified)	-5.2%
CCOCCCNC(=O)c1c[nH]c2cc(C)ccc2c1=O	-3.9%
CCCNc1ncnc2sc(C)c(C)c12	29.6%
COc1ccccc1OCCNc1cc(N2CCOCC2)ccc1[N+](=O)[O-]	60.3% (active)
CN1CCN(S(=O)(=O)c2ccc(NC(=O)c3ccco3)cc2)CC1	-15.6%
Cc1ccc(C(=O)Nc2nnc(-c3ccncc3)s2)o1	27%
CC(C)C(=O)NC(=S)Nc1ccccc1F	25.4%
Cc1ccc(Cl)cc1NC(=O)COC(=O)C1CCCCC1	32.1%
CCOc1ccccc1NC(=O)C1CCC(CNc2c(N3CCOCC3)c(=O)c2=O)CC1 (stereo unspecified)	-13.1%
Cn1c(=O)n(C)c2cc(/C=N/NC(=O)c3cccc(Br)c3)ccc21	6.4%
CCCCC(CC)C(=O)Nc1ccc(Cl)cn1 (stereo unspecified)	7.2%

SMILES	inhibition
Cn1nc(C(F)(F)F)c2cc(NC(=O)OCC(C)(C)C)sc21	34.6%
CCOc1cccc(SCc2noc(C(=O)NC(C)C)c2C(=O)O)c1	8.8%
C=CCn1c(SCCOc2ccc(OC)cc2)nnc1C(NC(=O)c1ccc(OC)cc1)C(C)C (stereo unspecified)	35.4%
COc1ccc(N2C(=O)CN=C2Nc2cccc(C)c2C)cc1OC	17.1%
CC(=NC1CCN(Cc2ccccc2)CC1)c1c(O)[nH]c(=O)[nH]c1=O	-7.4%
Cc1oc(-c2ccccc2Cl)[n+]([O-])c1C	8.4%
CN(Cc1ccccc1)c1nc2c(c(=O)[nH]c(=O)n2C)n1CCSc1nc2ccccc2[nH]1	38.5%
Cc1csc(NC(=O)NC2(C(F)(F)F)Oc3ccccc3O2)n1	-13.3%
O=C(CN1CCN(S(=O)(=O)/C=C/c2ccccc2)CC1)NC(=O)NCc1ccco1	54% (active)
COc1ccc(-n2c(C)cc(C(=O)CSc3nnc(-c4cccs4)o3)c2C)cc1	83.2% (active)
Cc1ccc2nc(SCc3nnc(-c4ccccc4[N+](=O)[O-])o3)c(C#N)cc2c1	17.1%
CCN1CC=C2C(C#N)=C(N)C(C#N)(C#N)[C@H](c3ccoc3)[C@H]2C1	7.1%
CCOC(=O)N1CCN(C(=O)CN(c2ccc(C)c(C)c2)S(=O)(=O)c2ccccc2)CC1	63.2% (active)
COC(=O)Cn1c2ccc(C)cc2c2nc(C)sc21	-3.3%
O=C(Nc1ccc2c(c1)OCCO2)c1ccncc1	76.5% (active)
Cc1c(NC(=O)c2cc(-c3ccc(Cl)s3)nc3ccccc23)c(=O)n(-c2ccccc2)n1C	18.3%
C/C(=N\NC(=O)Cc1ccc(Cl)cc1)c1ccccn1	39.5%
CCOC(=O)N1CCN(C(=O)Cc2ccc(-n3c(=S)[nH]c4ccccc4c3=O)cc2)CC1	17.9%
CCOc1ccc(NC(=O)c2ccccc2NS(C)(=O)=O)cc1	16.2%
COC(=O)C1(S(=O)(=O)C2(C(=O)OC)CCCC2)CCCC1	65.4% (active)
CCOc1ccc(-c2nnc(-c3ccco3)o2)cc1	19%
N#CC1=C(SCc2ccc(C#N)cc2)N=C(N)C(c2nc(-c3ccccc3)cs2)C12CCCCC2 (stereo unspecified)	92.9% (active)

SMILES	inhibition
Cc1ccc(/C=N/NC(=O)c2sccc2OCc2ccc(F)cc2)cc1	-8.9%
C=CCNC(=O)c1ccc(C)c(Br)c1	19.1%
O=C(c1ccccc1-c1ccccc1)N1CCOCC1	10.3%
COCCOC(=O)C1=C(C)Nc2nc(C)nn2C1c1ccccc1 (stereo unspecified)	17.9%
COCC(C)N=CC1=C(O)CC(C)(C)CC1=O (stereo unspecified)	0.7%
O=S(=O)(Nc1nccs1)c1ccc2c(c1)OCCO2	56.7% (active)
CC1Cc2ccccc2N1C(=O)c1cc2sccc2n1Cc1ccccc1 (stereo unspecified)	25.4%
O=C(COc1cc(Cl)c(Cl)cc1Cl)NC(=O)NC1CCCC1	-6.2%
O=C(OC1CCOC1=O)c1ccc(-c2nc3ccccc3s2)s1 (stereo unspecified)	11.3%
Cc1cnc(NC(=O)CSc2nnc(C)s2)s1	19.7%
CCOC1CS(=O)(=O)CC1OCC (stereo unspecified)	-10.9%
CCC1CCCCN1CCCNC(=O)Cn1nc(-c2ccccc2)ccc1=O (stereo unspecified)	-1.3%
Cc1noc(C)c1CSc1nnc2ccc3ccccc3n12	23.4%
Cc1ccc(CNC(=O)C2CC(c3ccccc3[N+](=O)[O-])=NO2)o1 (stereo unspecified)	61.7% (active)
O=C(NC1CCCCC1)c1ccc(CNc2c(N3CCOCC3)c(=O)c2=O)cc1	9.7%
COC(=O)CCNc1ccc2c(c1)OCCO2	24.9%
Cc1nn(C(=O)c2ccoc2C)c(N)c1-c1ccccc1	29.7%
CCn1c(SCC(=O)NCC2CCCO2)nc2cc(S(=O)(=O)N3CCCCC3)ccc21 (stereo unspecified)	11%
Cc1cc(C)c2nc(NC(=O)C3CCCO3)sc2c1 (stereo unspecified)	14.4%
Cc1ccc(CNC(=O)C2CCCN2C(=O)NCc2ccccc2)cc1 (stereo unspecified)	0.7%
CC(C)c1ccc(NS(=O)(=O)c2cn(C)c(=O)n(C)c2=O)cc1	34%
CCc1cc2c(N3CCN(c4nnc(CC)s4)CC3)ncnc2s1	52.3% (active)

SMILES	inhibition
Clc1ccccc1SCc1nc2ccccc2[nH]1	83.2% (active)
Cc1ccc(NC(=S)NC(=O)c2ccc(-c3ccccc3)cc2)c(C)c1	8.6%
CCOc1ccc2nc(NC(=O)CSc3nc4c(c(=O)n(C)c(=O)n4C)n3CC)sc2c1	32.4%
COc1nc(NCc2ccc(Cl)cc2)nc(OC)n1	58.5% (active)
N#CCCN1CCN(S(=O)(=O)c2ccc(S(=O)(=O)NC3CCCCC3)cc2)CC1	13.3%
O=C(c1ccc(=O)[nH]c1)N(Cc1ccco1)C1(C(=O)NC2CCCCC2)CCCCC1	-4.2%
CCN(CC)C(=O)CC1(c2ccccc2OC)CCOC(C(C)C)C1 (stereo unspecified)	73.3% (active)
CCOC(=O)c1c(NC(=O)CSc2nnc(CN3CCOCC3)n2C)sc2c1CCCC2	48.7%
O=C1c2ccccc2C(O)N1Cc1ccccc1Cl (stereo unspecified)	80.7% (active)
FC(F)(F)c1nc2ccccc2nc1N/N=C/c1ccc(Cl)cc1	16.6%
O=C1Nc2ccccc2C12Nc1ccccc1S2 (stereo unspecified)	80.5% (active)
Cc1nc(CNS(=O)(=O)c2cccnc2)cs1	19.3%
Cc1ccc(C(=O)NCC2CCCO2)o1 (stereo unspecified)	-1.3%
Cc1ccc(SCc2cc(=O)[nH]c(N3CCCCC3)n2)cc1	30.5%
O=CN1CCN(C2CC(=O)N(c3ccc4c(c3)OCO4)C2=O)CC1 (stereo unspecified)	-12%
O=C(NCc1ccco1)C1CCCN(S(=O)(=O)c2cccc3nonc23)C1 (stereo unspecified)	18.2%
CC1CCCCN1S(=O)(=O)c1ccc(C(=O)Nc2nnc(-c3cccs3)o2)cc1 (stereo unspecified)	10.3%
Cc1ccc(S(=O)(=O)NCC(=O)N(CC(=O)NC(C)(C)C)Cc2cccs2)cc1	-10.5%

Source: PubChem BioAssay AID778 (Sanford-Burnham Center for Chemical Genomics, 2007)
